Bioassay records as filed in PubChem BioAssay.
beta cell repl: induces beta-cell replication in MIN6 cells; AID 2380; MIN6 cells proliferation, ATPlite luminescence, 48 h; cells starved in 0.2% serum; 100% = growth in 10% serum; 330,000 compounds, 0.29% hits; proliferation, % at 10 µM;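 active = compounds whose signal lies at least 3.5 SD above the mean of all wells on their plate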;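 note: 0% = DMSO-treated cells in low-serum medium and 100% = 10% serum control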
GRK2 aptamer HTS: inhibitors of human GRK2 displacing RNA aptamer | P25098 | inhibition of aptamer binding, % at 10 µM | bead flow cytometry, FAM-aptamer displacement from GRK2 | 330,000 compounds, 0.59% hits;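 active = inhibition of aptamer binding above 40%, roughly 3 SD of noise, on plates passing a quality check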;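 note: median bead fluorescence of bound FAM aptamer so fluorescent compounds give negative values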
Target sequence (P25098 whole entry, looked up): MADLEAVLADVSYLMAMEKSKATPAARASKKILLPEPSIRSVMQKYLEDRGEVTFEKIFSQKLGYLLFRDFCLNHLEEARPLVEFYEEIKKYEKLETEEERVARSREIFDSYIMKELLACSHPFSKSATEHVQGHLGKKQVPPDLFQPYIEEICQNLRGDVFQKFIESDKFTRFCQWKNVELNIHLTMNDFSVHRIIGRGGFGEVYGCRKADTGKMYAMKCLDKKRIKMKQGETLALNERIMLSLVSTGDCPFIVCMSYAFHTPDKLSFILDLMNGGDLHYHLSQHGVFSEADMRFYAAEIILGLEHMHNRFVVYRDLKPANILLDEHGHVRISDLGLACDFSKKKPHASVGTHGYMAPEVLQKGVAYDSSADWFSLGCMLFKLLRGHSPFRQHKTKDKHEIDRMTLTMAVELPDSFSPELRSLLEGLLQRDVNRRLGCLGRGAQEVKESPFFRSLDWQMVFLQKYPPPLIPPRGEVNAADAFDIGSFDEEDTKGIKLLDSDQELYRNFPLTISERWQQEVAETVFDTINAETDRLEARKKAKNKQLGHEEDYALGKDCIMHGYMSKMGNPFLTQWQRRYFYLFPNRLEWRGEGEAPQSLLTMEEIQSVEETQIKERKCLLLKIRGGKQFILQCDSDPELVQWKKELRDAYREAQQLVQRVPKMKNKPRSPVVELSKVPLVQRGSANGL
Platelet DG rel: modulates dense granule release in human platelets; inhibition, %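 (compounds screened at 7.5 µM in platelet-rich plasma)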; human platelet-rich plasma, SFLLRN dense granule ATP release, luminescence; 300,000 compounds, 0.22% hits;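 active = mean replicate score, as percent of positive control, at or above 50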
NTR1 ag: NTR1 (human) agonism | NTR1-U2OS beta-arrestin-GFP spot imaging, agonist mode | 330,000 compounds, 0.17% hits | P30989 | activation, % at 20 µM;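 active = activation at or above 40% of the spot to cytoplasm intensity ratio, with at least 20 cells analyzed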;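 note: 0% = DMSO without peptide and 100% = 100 nM NTR1 peptide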
Starred values were filed as active, the others as inactive; · = no result given. An excerpt weighted towards active compounds, which were near 1.2% of everything screened.

SMILES | beta cell repl | GRK2 aptamer HTS | Platelet DG rel | NTR1 ag
O=C(Nc1ccc(-c2nc3cccnc3s2)cc1)C1CCCO1 (configuration not stated) | -6 | 0 | 98* | 2
COc1cc2c(cc1OC)-c1cc(Nc3cccc(C)c3)nc(=O)n1CC2 | 0 | 0 | 86* | 2
O=C(NNC(=S)Nc1ccccc1)c1cc(Br)ccc1Cl | 5 | 46* | 13 | 1
Cc1nc(N2CCC(C)CC2)c2oc3ccccc3c2n1 | -4 | 3 | 60* | 8
Cn1c(=O)[nH]c(=O)c2c1nc(SCC(=O)O)n2CCc1ccccc1 | 0 | 0 | -1 | 1
Cc1ccc(C)c(N2CCN(S(=O)(=O)c3ccc4c(c3)OCCO4)CC2)c1 | 2 | 1 | 57* | 8
c1ccc(-c2nc3ccccc3[nH]2)nc1 | -1 | 2 | 14 | -1
Cc1cccc(NC(=O)CCc2nnc3ccc(NCc4ccco4)nn23)n1 | -3 | 6 | -8 | 3
NS(=O)(=O)c1cc(C(=O)OCC(=O)N2CCc3ccccc3C2)ccc1Cl | -3 | 2 | · | 0
O=C(O)CCCCCCC1C(=O)NC(=O)N1CCC(O)C1CCCCC1 (configuration not stated) | 3 | 1 | 88* | 2
Cc1nn(-c2ccccc2)c(N2CCCC2)c1/C=N/NC(=O)c1cc(-c2ccccc2)nc2ccccc12 | 0 | 4 | -5 | 2
COc1ccc(C(=O)N=c2nc3ccccn3s2)cc1 | -3 | 3 | 50* | 0
O=C(NC1CCCC1)C(c1ccncc1)N(C(=O)Cn1nnc(-c2ccccc2F)n1)c1cccc(F)c1 (configuration not stated) | -1 | 0 | -6 | -2
COc1ccc(OC)c(/C=N/NC(=O)Cc2nc3ccccc3[nH]2)c1 | 0 | 0 | -10 | -1
CNC(C)C(=O)NC(C(=O)N1CCCC1C(=O)NC1CCCc2ccccc21)C(C)C (configuration not stated) | -4 | 2 | · | 1
CC(C)(C)C(=O)NC(=S)NNC(=O)c1sc2ccccc2c1Cl | -2 | 49* | 5 | -3
CCOC(=O)c1sc(N2C(=O)C(O)=C(C(=O)c3ccc(C)o3)C2c2cccc([N+](=O)[O-])c2)nc1C (configuration not stated) | · | 2 | 51* | ·
O=C(Nc1ccc([N+](=O)[O-])cc1)C(=O)Nc1cccc(C(=O)O)c1 | -5 | 1 | 83* | 3
Cc1ccc(C(=O)OCC(=O)Nc2ccccc2)cc1NC(=O)c1ccco1 | 0 | 0 | -4 | -1
Nc1nc(Cl)nc2ncn(Cc3ccccc3)c12 | -5 | 3 | -6 | 2
O=C(Nc1ccccc1F)c1c[nH]c(=O)[nH]c1=O | 1 | 2 | 66* | 1
O=C1NC2=C(C(=O)CCC2)C(c2ccccc2)N1 (configuration not stated) | 0 | 1 | -19 | 3
CC(=O)N(Cc1ccco1)Cc1cc2cccc(C)c2n2nnnc12 | -2 | 0 | 1 | -1
CCOc1ccc2nc(NC(=O)c3ccccn3)sc2c1 | -6 | 0 | 81* | 8
COc1ccccc1/C=N/NC(=O)c1ccc(NC(=O)c2cccc([N+](=O)[O-])c2)cc1 | -2 | 0 | 7 | 1
SMILES | beta cell repl | GRK2 aptamer HTS | Platelet DG rel | NTR1 ag
O=C(Nc1ccc(-c2nc3ccccc3o2)cc1)C1CCCO1 (configuration not stated) | -4 | 3 | 56* | 0
O=C(O)c1ccc(NS(=O)(=O)/C=C/c2ccccc2)cc1 | 0 | 55* | -5 | 0
O=[N+]([O-])c1c(Nc2cccc(O)c2)cc(Cl)c2nonc12 | -4 | 2 | 60* | 1
Cc1cc(NC(=O)C(C)SCC(=O)OCc2ccc(Cl)cc2Cl)no1 (configuration not stated) | 2 | 2 | · | -1
CCN(CC(=O)Nc1c(F)cccc1F)C(=O)CNC(=O)c1ccc2ccccc2c1 | -5 | 0 | · | -1
COc1ccc(C(=O)Oc2ccc(/C=N/NC(=O)Cc3ccc([N+](=O)[O-])cc3)cc2)cc1 | 0 | 85* | -9 | -1
COCCN(C(=O)COC(=O)c1cc2c(s1)CCC2)c1c(N)n(Cc2ccccc2)c(=O)[nH]c1=O | -3 | 98* | -5 | -1
CCOC(=O)c1sc(N=NC2=C(O)CC(C)(C)CC2=O)c(C(=O)OCC)c1C | 0 | 1 | 60* | 10
Cc1ccc(NC(=O)C(=O)NCCN2CCN(S(C)(=O)=O)CC2)cc1C | -1 | 4 | 1 | -1
O=C(Nc1cccnc1)c1cc(-c2ccc(Cl)c(Cl)c2)on1 | -3 | 0 | 55* | -1
C=C(C)C(=O)Nc1cccc(C2=NOC3(C2)C[C@H](C(N)=O)N(C(=O)COc2ccc(Cl)cc2)C3)c1 (some centres not stated) | -1 | 97* | 10 | 0
CC(C)(C)NC(=O)c1ccc2nsnc2c1 | 0.0* | 0 | -2 | -1
O=[N+]([O-])c1cc(C(F)(F)F)ccc1NCCc1ccccn1 | 0 | 2 | -10 | 0
COc1ccc(C(C)NCCC(c2ccc(OC(C)C)cc2)c2ccccc2OC)cc1 (configuration not stated) | -4 | 0 | 4 | 68*
Cc1ccsc1C(=O)NC1CCCN(Cc2ccc(Cl)cc2)C1 (configuration not stated) | -5 | 0 | -4 | 3
N#C/C(=C\c1ccc(-c2ccccc2[N+](=O)[O-])o1)C(=O)Nc1nc(-c2cccs2)cs1 | 0 | 56* | 0 | 5
CC12CCC(=O)N1C(C(=O)Nc1ccc(SC(F)F)cc1)CS2 (configuration not stated) | -1 | 1 | 0 | 1
CC(C)NC(=O)NC(=O)CSc1nnc(-c2c[nH]c3ccccc23)o1 | -3 | 0 | -9 | 1
CC(C)c1ccc(N(C)C(=O)Cc2c(C(=O)O)n(C)c3ccccc23)cc1 | -4 | 0 | 4 | 1
O=C(Nc1ccc(N2CCN(Cc3ccccc3F)CC2)cc1)c1ccc([N+](=O)[O-])o1 | -5 | 0 | -14 | 42*
COc1ccc(-c2nc(-c3ccccn3)no2)cc1 | -6 | 2 | 61* | -1
Cc1ccc2[nH]c(=O)c3cc(C(=O)N(C)c4ccc(C)c(C)c4)sc3c2c1 | -1 | 0 | 74* | 5
CC1(c2cccc(Br)c2)NC(=O)N(CC(=O)N2CCc3ccccc32)C1=O (configuration not stated) | 0 | 1 | · | 5
COc1ccc(OC)c2c1C(=O)C(Cl)=C(Cl)C2=O | -4 | 3 | 66* | -3
Cc1ccccc1NC(=O)CSc1nc2c(c(=O)n(C)c(=O)n2C)n1C | -2 | 0 | -3 | 0
SMILES | beta cell repl | GRK2 aptamer HTS | Platelet DG rel | NTR1 ag
COc1cc(CC(=O)N2CCN(S(=O)(=O)c3ccc(C)cc3)CC2)cc(OC)c1OC | 7 | 7 | · | 2
O=C(c1ccc(Cl)cc1)C1CCCN(Cc2ccc(Oc3ncccn3)cc2)C1 (configuration not stated) | -4 | 2 | 52* | 1
CC(C)(C)c1ccccc1NC(=O)CN1C(=O)NC(Cc2ccccc2)C1=O (configuration not stated) | -4 | 1 | -6 | 1
COc1ccc(Cl)cc1C(=O)O/N=C(\N)c1ccccn1 | -3 | 0 | 4 | 3
NC(=O)c1ccsc1NC(=O)COC(=O)/C=C/c1ccc([N+](=O)[O-])cc1 | 4 | 6 | -2 | 5
Cn1c(=O)c2c(nc(SCCN3CCOCC3)n2Cc2ccccc2Cl)n(C)c1=O | 1 | 0 | 63* | 1
